# Results reported in PubChem BioAssay AID1159580 (chemical genetic matrix, 2015).
# The campaign covered roughly 5,500 compounds. About 2,000 (36%) were called active. Not shown: some 18% with an inconclusive outcome. The list shows a part of the results. Unmarked numbers belong to inactive results. Rule as the data show it: active = normalized growth mostly below about 0.91 (no sharp cut-off); inconclusive = no clear call, values can overlap the other calls; inactive = mostly above about 0.92.
# Assay: chemical genetic growth profiling, strain panel (AID 1159580);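 also: tested at 20 µM; growth read once vehicle control cultures reached saturation at 30 °C; 1 = growth at the plate median or of vehicle wells; lower values mean less growth of the strain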
# Conditions: growth OD
compound,measurement,setting,value
CCC/C=C/C=C/[C@@H]1C[C@@H](O)[C@@H](O)C(=O)[C@H]1C=O,normalized growth,"S. cerevisiae deletion strains, locus YBR021W, strain FUR4, active compounds read low",1.01
same,normalized growth,"S. cerevisiae deletion strains, locus YBR229C, strain ROT2, active compounds read low",0.992
same,normalized growth,"S. cerevisiae deletion strains, locus YCL029C, strain bik1, active compounds read low",0.98
same,normalized growth,"S. cerevisiae deletion strains, locus YDL035C, strain GPR1, active compounds read low",1
same,normalized growth,"S. cerevisiae deletion strains, locus YDL074C, strain BRE1, active compounds read low",1.01
same,normalized growth,"S. cerevisiae deletion strains, locus YDL101C, strain DUN1, active compounds read low",0.994
same,normalized growth,"S. cerevisiae deletion strains, locus YDL185W, strain tfp1, active compounds read low",0.0596 (active)
same,normalized growth,"S. cerevisiae deletion strains, locus YDL192W, strain arf1, active compounds read low",0.949
same,normalized growth,"S. cerevisiae deletion strains, locus YDR101C, strain arx1, active compounds read low",0.978
same,normalized growth,"S. cerevisiae deletion strains, locus YDR162C, strain NBP2, active compounds read low",0.982
same,normalized growth,"S. cerevisiae deletion strains, locus YDR318W, strain mcm21, active compounds read low",0.959
same,normalized growth,"S. cerevisiae deletion strains, locus YDR388W, active compounds read low",0.955
same,normalized growth,"S. cerevisiae deletion strains, locus YDR502C, strain sam2, active compounds read low",0.976
same,normalized growth,"S. cerevisiae deletion strains, locus YEL061C, strain CIN8, active compounds read low",0.984
same,normalized growth,"S. cerevisiae deletion strains, locus YER110C, active compounds read low",0.999
same,normalized growth,"S. cerevisiae deletion strains, locus YER155C, strain BEM2, active compounds read low",0.955
same,normalized growth,"S. cerevisiae deletion strains, locus YER167W, strain BCK2, active compounds read low",0.976
same,normalized growth,"S. cerevisiae deletion strains, locus YGL078C, strain dbp3, active compounds read low",0.94
same,normalized growth,"S. cerevisiae deletion strains, locus YGL086W, strain mad1, active compounds read low",0.976
same,normalized growth,"S. cerevisiae deletion strains, locus YGL248W, strain PDE1, active compounds read low",1
same,normalized growth,"S. cerevisiae deletion strains, locus YGR135W, strain pre9, active compounds read low",0.988
same,normalized growth,"S. cerevisiae deletion strains, locus YGR252W, strain gcn5, active compounds read low",1.16
same,normalized growth,"S. cerevisiae deletion strains, locus YHR030C, strain SLT2, active compounds read low",0.978
same,normalized growth,"S. cerevisiae deletion strains, locus YHR079C, strain IRE1 (second series), active compounds read low",0.981
same,normalized growth,"S. cerevisiae deletion strains, locus YHR094C, strain hxt1, active compounds read low",0.97
same,normalized growth,"S. cerevisiae deletion strains, locus YHR129C, strain ARP1, active compounds read low",0.99
same,normalized growth,"S. cerevisiae deletion strains, locus YHR200W, strain rpn10, active compounds read low",0.972
same,normalized growth,"S. cerevisiae deletion strains, locus YIL066C, strain RNR3, active compounds read low",0.971
same,normalized growth,"S. cerevisiae deletion strains, locus YIL073C, strain SPO22, active compounds read low",1.03
same,normalized growth,"S. cerevisiae deletion strains, locus YIL125W, strain kgd1, active compounds read low",0.853 (active)
same,normalized growth,"S. cerevisiae deletion strains, locus YIR030C, strain dcg1, active compounds read low",0.975
same,normalized growth,"S. cerevisiae deletion strains, locus YJL095W, strain BCK1, active compounds read low",1.03
same,normalized growth,"S. cerevisiae deletion strains, locus YJL134W, strain LCB3, active compounds read low",0.947
same,normalized growth,"S. cerevisiae deletion strains, locus YJL168C, strain set2, active compounds read low",0.973
same,normalized growth,"S. cerevisiae deletion strains, locus YJL187C, strain SWE1 (second series), active compounds read low",1.03
same,normalized growth,"S. cerevisiae deletion strains, locus YJR043C, strain POL32, active compounds read low",0.99
same,normalized growth,"S. cerevisiae deletion strains, locus YJR075W, strain HOC1, active compounds read low",0.977
same,normalized growth,"S. cerevisiae deletion strains, locus YKL009W, strain mrt4, active compounds read low",0.76 (active)
same,normalized growth,"S. cerevisiae deletion strains, locus YKL068W, active compounds read low",0.928 (active)
same,normalized growth,"S. cerevisiae deletion strains, locus YKL085W, strain MDH1 (second series), active compounds read low",0.88 (active)
same,normalized growth,"S. cerevisiae deletion strains, locus YKL085W, strain MDH1, active compounds read low",0.88 (active)
same,normalized growth,"S. cerevisiae deletion strains, locus YKL190W, strain CNB1, active compounds read low",0.964
same,normalized growth,"S. cerevisiae deletion strains, locus YKR001C, strain vps1, active compounds read low",0.901
same,normalized growth,"S. cerevisiae deletion strains, locus YLR039C, strain RIC1, active compounds read low",0.496 (active)
same,normalized growth,"S. cerevisiae deletion strains, locus YLR058C, strain SHM2, active compounds read low",0.99
same,normalized growth,"S. cerevisiae deletion strains, locus YLR102C, strain apc9, active compounds read low",0.983
same,normalized growth,"S. cerevisiae deletion strains, locus YLR262C, strain YPT6, active compounds read low",0.504 (active)
same,normalized growth,"S. cerevisiae deletion strains, locus YLR268W, strain sec22, active compounds read low",0.829 (active)
same,normalized growth,"S. cerevisiae deletion strains, locus YLR330W, strain CHS5, active compounds read low",0.946
same,normalized growth,"S. cerevisiae deletion strains, locus YLR342W, strain FKS1 (second series), active compounds read low",0.948
same,normalized growth,"S. cerevisiae deletion strains, locus YLR371W, strain rom2, active compounds read low",0.978
same,normalized growth,"S. cerevisiae deletion strains, locus YLR418C, strain cdc73, active compounds read low",0.999
same,normalized growth,"S. cerevisiae deletion strains, locus YML016C, strain PPZ1, active compounds read low",0.986
same,normalized growth,"S. cerevisiae deletion strains, locus YML032C, strain rad52, active compounds read low",0.954
same,normalized growth,"S. cerevisiae deletion strains, locus YML124C, strain tub3, active compounds read low",0.991
same,normalized growth,"S. cerevisiae deletion strains, locus YMR078C, strain ctf18, active compounds read low",0.973
same,normalized growth,"S. cerevisiae deletion strains, locus YMR223W, strain ubp8, active compounds read low",0.929
same,normalized growth,"S. cerevisiae deletion strains, locus YMR263W, strain SAP30, active compounds read low",0.992
same,normalized growth,"S. cerevisiae deletion strains, locus YMR307W, strain GAS1, active compounds read low",1.04
same,normalized growth,"S. cerevisiae deletion strains, locus YNL067W, strain RPL9B, active compounds read low",0.986
same,normalized growth,"S. cerevisiae deletion strains, locus YNL153C, strain GIM3, active compounds read low",1.01
same,normalized growth,"S. cerevisiae deletion strains, locus YNL233W, strain BNI4, active compounds read low",0.973
same,normalized growth,"S. cerevisiae deletion strains, locus YNL250W, strain rad50, active compounds read low",0.821 (active)
same,normalized growth,"S. cerevisiae deletion strains, locus YNL271C, strain bni1, active compounds read low",0.732 (active)
same,normalized growth,"S. cerevisiae deletion strains, locus YNL298W, strain CLA4, active compounds read low",0.901 (active)
same,normalized growth,"S. cerevisiae deletion strains, locus YNL307C, strain MCK1, active compounds read low",0.954
same,normalized growth,"S. cerevisiae deletion strains, locus YNL322C, strain KRE1, active compounds read low",0.984
same,normalized growth,"S. cerevisiae deletion strains, locus YNR052C, strain pop2, active compounds read low",0.907 (active)
same,normalized growth,"S. cerevisiae deletion strains, locus YOL006C, strain TOP1, active compounds read low",0.52 (active)
same,normalized growth,"S. cerevisiae deletion strains, locus YOL012C, strain htz1",0.336
same,normalized growth,"S. cerevisiae deletion strains, locus YOL147C, strain pex11, active compounds read low",0.986
same,normalized growth,"S. cerevisiae deletion strains, locus YOR061W, strain CKA2, active compounds read low",0.986
same,normalized growth,"S. cerevisiae deletion strains, locus YOR069W, strain VPS5, active compounds read low",0.979
same,normalized growth,"S. cerevisiae deletion strains, locus YOR136W, strain idh2, active compounds read low",0.996
same,normalized growth,"S. cerevisiae deletion strains, locus YOR144C, strain elg1, active compounds read low",0.982
same,normalized growth,"S. cerevisiae deletion strains, locus YOR184W, strain ser1, active compounds read low",0.938
same,normalized growth,"S. cerevisiae deletion strains, locus YOR316C, strain cot1, active compounds read low",0.979
same,normalized growth,"S. cerevisiae deletion strains, locus YPR119W, strain clb2, active compounds read low",0.971
same,normalized growth,"S. cerevisiae deletion strains, locus YPR141C, strain kar3, active compounds read low",0.804 (active)
same,normalized growth,"S. cerevisiae deletion strains, locus YPR163C, strain tif3, active compounds read low",0.983
same,normalized growth,"S. cerevisiae deletion strains, locus YPR167C, strain met16, active compounds read low",0.979
same,normalized growth,"S. cerevisiae deletion strains, strain wtn01, active compounds read low",0.973
same,normalized growth,"S. cerevisiae strains, strain wild type, active compounds read low",0.971
